Assay outcomes (PubChem BioAssay)
CBFb-RUNX1 inh: CBF-beta/RUNX1 interaction disruption. 230,000 tested, under 10 active. AlphaScreen CBFb-His/RUNX1-biotin binding, biochemical. Potency, µM (top dose mostly 59.8 µM), most hits filed as inhibitors. AID 1477. Q01196+Q13951
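AlphaScreen proximity signal reports loss of binding between His-tagged CBF-beta and biotin-labelled RUNX1, each at 30 nM. Proteins are pre-associated for 20 minutes, compounds added for 15 minutes, then beads for 90 minutes, all at ambient temperature.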
TRPV1 PAM: potentiators of human vanilloid receptor 1 (TRPV1); actives 0.02% (n = 320,000); potentiation, % at 8.33 µM; TRPV1-expressing cells, Fluo-8 calcium influx, capsaicin EC20 potentiation; Q8NER1; in the data active means potentiation above about 80%; inconclusive means between about 30% and that limit
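Fluo-8 calcium influx in TRPV1-expressing cells, kinetic read (ex 480/em 520 nm). Compound added and read 3 min for agonist activity, followed by capsaicin at EC20 final and 2 min further read for enhancement.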
AT treatment: candidate therapy for ataxia-telangiectasia. actives 0.19% (n = 320,000). Potency, µM (highest dose often 57.5 µM), actives largely listed as activators. F2112 A-T fibroblasts, KAP-1 phosphorylation AlphaLISA; neocarzinostatin DNA damage 30 min before lysis; further: nearly all actives have a fitted effect of over 45% in size
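ATM-like activity read as KAP-1 phosphorylation via AlphaLISA donor/acceptor antibody pairs after lysis and 6 hr at 25C. Cells were ATM-null patient fibroblasts (F2112, hTERT), dosed 60 min, then exposed to the DSB inducer NCS for 30 min.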
TRPV1 agonist: activates the human vanilloid receptor TRPV1. TRPV1-expressing cells, Fluo-8 calcium influx, agonist mode. activation, % at 8.33 µM. actives 0.19% (n = 320,000); in the data active means activation above about 80%; inconclusive means between about 30% and that limit
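Cells expressing TRPV1 were dye-loaded with Fluo-8 and read kinetically: 10 s baseline, 3 min after compound (agonist portion), then 2 min after EC20 capsaicin (allosteric enhancer portion). Calcium-bound dye fluorescence at 480/520 nm.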
Apoferritin bind: binds horse apoferritin like a general anesthetic; apoferritin/1-aminoanthracene competitive binding, fluorescence; actives 0.074% (n = 350,000); P02791; AID 485281; Potency, µM (series often up to 77.5 µM), most hits filed as inhibitors; further: nearly all actives have a fitted effect of over 20% in size
Target sequence (P02791 2-175 limits assumed): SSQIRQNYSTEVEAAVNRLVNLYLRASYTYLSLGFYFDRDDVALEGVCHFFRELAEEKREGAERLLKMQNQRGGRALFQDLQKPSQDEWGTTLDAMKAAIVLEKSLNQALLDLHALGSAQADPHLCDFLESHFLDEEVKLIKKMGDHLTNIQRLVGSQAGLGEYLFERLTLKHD
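Steps: apoferritin (10 uM) was premixed with half-saturated 1-AMA in PBS, compounds were pin-transferred, plates stood 10 min at room temperature, fluorescence was read at 380/535 nm, and curves were fitted with a Hill equation.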
Numbers stand for hits; – = inactive; ? = inconclusive; · = not tested or not shown; [ ] = remark or other dose. An excerpt weighted towards active compounds, which were near 0.39% of everything screened. Unless noted, the call rests on the fitted dose curve; in most records, active means well fitted curve in the direction sought with a large enough effect; inconclusive means small, poorly fitted or top-dose-only effect, or another doubt; inactive means no such curve, though single readings can be large; an effect the other way counts as inactive or inconclusive.

SMILES	CBFb-RUNX1 inh	TRPV1 PAM	AT treatment	TRPV1 agonist	Apoferritin bind
CCN(CC)c1ccc(/C=C/C(=O)c2ccc(Br)cc2)cc1	?	–	–	123	–
Nn1c(Cc2ccccc2)nc2cc(Cl)ccc2c1=O	·	95	–	–	?
Cc1csc(NC(=O)c2cc3c(s2)CCCC3)n1	–	–	?	–	–
O=C(Nc1cccnc1)c1ccc(C(=O)Nc2cccnc2)cc1	–	–	–	–	–
Nn1c(SCC(=O)Nc2cccc(F)c2)nnc1C1CCCCC1	–	–	–	–	8.9µM
COc1ccc2sc(-c3ccc(N(C)C)cc3)c(C#CCCO)c2c1	·	–	25µM	–	·
O=C1c2ccccc2CCC1CNCCc1ccc(O)cc1 (stereo not drawn)	–	·	·	·	?
O=C1CC(C(F)(F)C(F)(F)C(F)(F)C(F)F)=Nc2ccccc2N1	–	–	–	–	50µM
CC(C)N(C(=O)/C=C/c1cccc([N+](=O)[O-])c1)C(C)C	–	–	–	–	?
COc1cc2ccccc2nn1	–	–	–	–	–
CCC(C)c1ccc(NC(=O)CSc2nncn2N)cc1 (stereo not drawn)	–	–	–	–	?
Cc1ccc(CN2C(=O)C(CC(C)C)Nc3ncnc(N4CCN(c5ccccn5)CC4)c32)cc1 (stereo not drawn)	·	–	–	81.2	·
NCCCC[C@H](NC(=O)CNC(=O)[C@@H]1CCCN1C(=O)[C@H](Cc1ccc(O)cc1)NC(=O)CN)C(=O)N[C@@H](Cc1ccccc1)C(=O)O	–	·	·	·	–
CCOC(=O)[C@H]1[C@H]2COc3ccc(Cl)cc3[C@@H]2N2C(=O)c3ccc(F)cc3NC(=O)[C@@]12C	·	–	–	83	·
O=C1/C(=C/c2ccccc2)CCCc2ccccc21	–	–	–	–	–
Cc1cc(C)cc(CC2CC(=O)N(c3nc(C)cc(C)n3)C2=O)c1 (stereo not drawn)	–	?	–	–	5.6µM
CC1(C)Cc2c(c(N3CCOCC3)nc3sc(C(N)=O)c(N)c23)CO1	–	–	22µM	–	–
CNC(=O)c1nc(C)c(C2(C)CC(c3ccccc3)=NO2)s1 (stereo not drawn)	–	–	–	–	–
Nc1nc(-c2nn(Cc3ccccc3F)c3ncccc23)ncc1C1CC1	–	·	·	·	–
CC[C@H](C)[C@H](NC(=O)[C@H](N)Cc1ccc(O)cc1)C(=O)N[C@@H](CC(N)=O)C(=O)N[C@@H](CC(C)C)C(=O)N[C@H](C(=O)N[C@@H](C(=O)N[C@@H](CCCN=C(N)N)C(=O)N[C@@H](CCC(N)=O)C(=O)N[C@@H](CCCN=C(N)N)C(=O)N[C@H](Cc1ccc(O)cc1)C(N)=O)[C@@H](C)O)[C@@H](C)CC	–	·	·	·	–
CC(=O)Nc1cccc(C(=O)/C=C/c2ccc(Br)cc2)c1	–	–	25µM	–	–
C=CCSc1nc2ccccc2n1C(=O)/C=C/c1cc(OC)c(OC)c(OC)c1	–	–	·	–	?
CC1=C(/C=C/C(C)=C/C=C/C(C)=C\CO)C(C)(C)CCC1	–	·	·	·	?
O=C(Nc1cccc([N+](=O)[O-])c1)c1ccc(-c2ccccc2)cc1	–	–	–	87	–
COc1ccc(-c2sc3ccc(OC)cc3c2C#CCCO)cc1	·	–	?	–	–
SMILES	CBFb-RUNX1 inh	TRPV1 PAM	AT treatment	TRPV1 agonist	Apoferritin bind
CCSc1nc2ccccc2n1C(=O)/C=C/c1ccc(OC)c(OC)c1	–	–	22µM	–	–
CCC(C)CC(C)CC(C)C(=O)/C=C(/O)C(C)CC(C)C/C=C/C(C)C(O)C(C)C(O)CC1CCC(C)(C)O1 (stereo not drawn)	–	·	·	·	?
CCOC(=O)N1CCN(C(=O)CCc2nc3sc4c(c3c(=O)[nH]2)CCCC4)CC1	–	–	10µM	–	–
CC(C)(C)c1ccc(NC(=O)c2ccsc2)cc1	–	–	–	83	–
CC(=O)Nc1cccc(C(=O)/C=C/c2ccc(N(C)C)cc2)c1	–	–	–	80	–
COc1ccc(OC)c(C2OCCC=CC2C)c1 (stereo not drawn)	–[13.1 µM]	·	·	·	–[15.3 µM]
CC(C)(C)c1ccc(C(=O)Nc2ccc(Cl)cc2)cc1	–	–	–	80	–
COC(=O)Cc1ccc(NC(=O)c2ccccc2Cl)cc1	–	–	–	–	–
Cc1ccc(SCCNC(=O)c2ccccc2F)cc1	·	–	–	80.1	–
Cc1nc(C(=O)NCCC(C)C)sc1C1(C)CC(c2ccccc2)=NO1 (stereo not drawn)	?	–	39.8µM	–	–
COc1ccc2sc(-c3ccc(N(C)C)cc3)c(C#CC(C)(C)O)c2c1	·	–	32µM	–	·
